A selection: hits, their analogues and other compounds. The true share with any hit is near 2.4%.
eIF4E-4G inh – eIF4E/eIF4G interaction inhibition in translation initiation | P63073+Q04637 | TR-FRET eIF4E-eIF4GI(517-606) binding, 2 h | inhibition, % at 21.7 µM | actives 0.37% (n = 220,000) | AID 782;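 active = inhibition above about 30%, limit read from the data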;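 also: 0% = full FRET control wells and 100% = background wells lacking eIF4GI fragment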
eIF4H FP inh – inhibitors of RNA binding by human eIF4H; actives 0.94% (n = 290,000); eIF4H fluorescence polarization binding assay; Q15056; inhibition, % at 35 µM;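 also: calls also rest on retests at 20 µM and on dose response follow-up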
M18AAP inhibitor – PfM18AAP enzyme inhibition. AID 1822. inhibition, % at 7.35 µM. actives 1.2% (n = 290,000). recombinant PfM18AAP, H-Glu-NHMec fluorogenic cleavage;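 active = inhibition above the campaign mean inhibition over all tested compounds plus 3 SD, cut at about 28% in these data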;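 also: 0% = plate median of test compound wells and 100% = 2 mM ZnCl2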
PABP1 MLLE inh – blocks PAM2 peptide binding to the PABP1 MLLE domain | P11940 | GST-MLLE / FITC-PAM2 fluorescence polarization | inhibition, % at 20 µM | actives 0.36% (n = 360,000) | AID 588489; in the data active = inhibition above about 35%, passing the limit was not always enough;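 also: plate controls were DMSO wells with GST-MLLE for no effect and wells lacking GST-MLLE protein for full effect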
PABP polyA inh – blocks human PABP binding to poly(A) RNA. inhibition, % at 35 µM. actives 1% (n = 290,000). fluorescence polarization;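 also: calls also rest on retests at 20 µM and on dose response follow-up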
PERK inh – blocks human PERK kinase; Q9NZJ5; inhibition, % at 5.6 µM; actives 0.17% (n = 220,000); AID 1416; CHO PERK-DD fusion, SEAP luminescence translation reporter;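 active = inhibition above the mean inhibition of all tested compounds plus 3 SD, set separately per screening campaign, cut at about 2.9% in these data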;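 also: PERK kinase domain activated by AP20187 dimerizer at 100 nM; 0% = DMSO with dimerizer and 100% = rapamycin at 8.4 µM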
Target sequence (Q9NZJ5 whole entry, looked up, the tested form may be a part): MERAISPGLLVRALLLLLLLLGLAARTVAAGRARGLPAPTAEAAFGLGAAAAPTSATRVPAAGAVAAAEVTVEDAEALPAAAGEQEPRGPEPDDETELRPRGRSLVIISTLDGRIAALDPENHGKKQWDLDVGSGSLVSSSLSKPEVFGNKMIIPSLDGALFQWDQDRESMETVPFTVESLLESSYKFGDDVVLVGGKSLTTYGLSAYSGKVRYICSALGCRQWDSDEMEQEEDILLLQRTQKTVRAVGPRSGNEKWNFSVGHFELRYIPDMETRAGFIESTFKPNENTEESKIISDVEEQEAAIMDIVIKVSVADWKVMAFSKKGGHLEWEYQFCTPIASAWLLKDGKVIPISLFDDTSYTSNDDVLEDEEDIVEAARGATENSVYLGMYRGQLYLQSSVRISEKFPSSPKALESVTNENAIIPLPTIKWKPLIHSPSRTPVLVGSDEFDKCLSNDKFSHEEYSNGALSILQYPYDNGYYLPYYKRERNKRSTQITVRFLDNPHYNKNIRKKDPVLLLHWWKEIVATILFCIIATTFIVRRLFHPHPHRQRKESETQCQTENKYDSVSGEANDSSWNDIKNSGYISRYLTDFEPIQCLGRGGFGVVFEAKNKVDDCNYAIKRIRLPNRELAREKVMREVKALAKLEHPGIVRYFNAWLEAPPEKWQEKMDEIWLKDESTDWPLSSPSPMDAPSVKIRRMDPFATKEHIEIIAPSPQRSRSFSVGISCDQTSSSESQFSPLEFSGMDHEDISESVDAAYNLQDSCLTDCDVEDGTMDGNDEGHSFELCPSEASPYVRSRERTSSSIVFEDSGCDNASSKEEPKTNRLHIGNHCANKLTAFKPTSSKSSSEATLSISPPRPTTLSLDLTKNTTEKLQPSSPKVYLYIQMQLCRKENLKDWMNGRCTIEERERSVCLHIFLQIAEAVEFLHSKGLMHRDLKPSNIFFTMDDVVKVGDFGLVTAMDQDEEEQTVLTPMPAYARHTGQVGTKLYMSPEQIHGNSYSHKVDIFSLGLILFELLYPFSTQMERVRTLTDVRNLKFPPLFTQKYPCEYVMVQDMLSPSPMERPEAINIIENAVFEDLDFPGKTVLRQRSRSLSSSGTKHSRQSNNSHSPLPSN
An asterisk follows results filed as active; ? = inconclusive; . = no result shown; + = active, no number; [ ] = another dose, or the depositor's remark. Unless noted, no rule for the calls is given here.

SMILES	eIF4E-4G inh	eIF4H FP inh	M18AAP inhibitor	PABP1 MLLE inh	PABP polyA inh	PERK inh
N#Cc1ccsc1NC(=O)CN1C(=O)NC2(CCCCC2)C1=O	.	68	-4	-30	44*	.
CC1CCC(C(C)C)C(OCC(O)C[N+]2(C)CCCCC2)C1 (centres undefined)	4	3	2	-108	59*	1
O=C(CN1CC(=O)Oc2ccccc21)OCC(=O)c1ccccc1	1	15	11	14	1	2.9*
Cc1sc(NC(=O)C2CCCCC2C(=O)O)c(C(N)=O)c1-c1ccccc1 (centres undefined)	0	-5	5	30	5	1
CC(C)c1ccc(CNC(=O)CSCC(=O)Nc2ccc3ccccc3c2)cc1	3	-7	-3	-10	-5	0
OCCN1CCN(C(c2cccs2)c2ccc3cccnc3c2O)CC1 (centres undefined)	46*[fluorescence artefact?]	30	15	.	6	3
O=C(Nn1cnnc1)c1ccc(Cl)cc1[N+](=O)[O-]	.	-5	25	6	-1	.
N#Cc1c(N)nc(SCC(=O)C23CC4CC(CC(C4)C2)C3)c(C#N)c1-c1ccc(Cl)cc1	-42	7	0	-77	-9	1
Cc1c(C(=O)c2ccc(F)cc2F)c2ccccn2c1CCC#N	.	?	30*	16	?	.
CN1c2ccccc2N(C)C1(C)c1ccccc1	42*[fluorescence artefact?]	67*	4	13	12*	0
N#C/C(=N\Nc1ccc(Cl)cc1)C(=O)c1ccccc1	62*[fluorescence artefact?]	-3	17	14	-4	0
CC(C)CC1C(C#N)=C(N)Oc2n[nH]c(-c3cccs3)c21 (centres undefined)	-2	-5	7	2	2	-1
CC(=Nc1ccccc1C)C1=C(O)CSC1=O	9	7	0	33	14	-1
COc1cccc(Nc2ccc(N3CCCCC3)cc2)c1OC	.	.	.	60*	.	.
Fc1ccc(-c2csc(-c3cccnc3)n2)cc1F	.	-11	4	-20	-3	.
Oc1[nH]c(=S)sc1/C=C1\C(c2ccccc2)=Nc2ccccc21	1	57*	-2	-138	7	0
CC1CCc2c(sc3ncnc(NCCN4CCOCC4)c23)C1 (centres undefined)	51*	-14	.	9	-4	.
COc1ccc(S(=O)(=O)Oc2c(OC)cc(C(=S)N3CCOCC3)cc2OC)cc1	.	-2	28*	31	4	.
O=C(CC[C@H]1O[C@@H](n2ccc(=O)[nH]c2=O)[C@H](O)[C@@H]1O)N[C@@H](Cc1ccccc1)C(=O)NCC1CCCCC1	.	.	.	0	.	.
O=C(CSc1nnc(Cc2cc(=O)[nH]c(=O)[nH]2)n1-c1ccc(Cl)cc1)NC1CCCC1	-9	62*	5	31	65*	2
O=C(NNC(=S)NC1CCCCC1)c1ccccc1Br	.	16	1	-22	-3	.
COc1nnc(-c2ccccc2)s1	-3	-5	3	39*	-9	0
c1ccc2nc3[nH]cnc3nc2c1	9	3	-4	49*	7	0
CCn1cc(CN2N=C(C)CC2c2ccccc2)c(C)n1 (centres undefined)	3	-10	1	-5	-5	1
CCOc1ccc2[nH]c(=O)c(C(c3nnnn3Cc3ccco3)N3CCC(C)CC3)cc2c1 (centres undefined)	2	50*	13	-31	2.1*	0
SMILES	eIF4E-4G inh	eIF4H FP inh	M18AAP inhibitor	PABP1 MLLE inh	PABP polyA inh	PERK inh
O=C(Cn1ncc2c([nH]c3ccccc32)c1=O)Nc1ccc(CN2CCCCC2)cc1	.	2	3	9	-10	.
c1cncc(-c2nnc(SCc3nc4ccccc4[nH]3)o2)c1	1	-1	6	-23	11	1
CCOC(=O)c1sc(=S)n(-c2ccccc2)c1N	1	16	-3	22	0	1
Cn1c(=O)c2c(ncn2CC(=O)Nc2cccc(S(=O)(=O)Nc3ccccc3F)c2)n(C)c1=O	0	-14	7	45*	5	1
CC(=O)c1nnn(-c2ccc([N+](=O)[O-])cc2)c1C	5	+	0	8	55	1
CC1CCC(NC(=O)CCS(=O)(=O)c2ccc3c(c2)oc(=O)n3C)CC1 (centres undefined)	.	8	-10	14	1	.
COc1ccc(-c2ccc3[nH]c4c(c3c2)CCN2C(=O)[C@@H]([C@H](C)O)[C@@H](N(C)C(=O)Nc3ccc(F)cc3)C[C@@H]42)cc1	.	.	.	13	.	.

Source: PubChem BioAssay
